# Screening results (PubChem)
# In the library only some 9% were active in any assay of this set; here they are far more common.
# IMPase inh – qHTS Assay for Identifying the Cell-Membrane Permeable IMPase Inhibitors; Inositol monophosphatase 1 (Rattus norvegicus), P97697; CHO-M1 cells, IP1 accumulation, HTRF TR-FRET ratio; inhibition (IP1 accumulation), % at 46.1 µM; 120,000 tested, under 10 active; AID 901, 2007; active = well fitted curve in the direction sought with a large enough effect in the signal ratio, not every such curve was filed as active; inconclusive = small, poorly fitted or top-dose-only effect, or a change in a side signal; inactive = no such curve, though single readings can be large or run the other way; the % refers to the signal ratio;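 note: cells stimulated with carbachol in lithium chloride buffer; plate controls were DMSO basal wells for no effect and reference inhibitor wells for full effect; higher means more IMPase inhibition seen as more IP1 and lower FRET ratio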
#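 Carbachol-driven Gq signalling in CHO-M1 cells (2000/well) generates IP1. Compounds that block IMPase raise IP1 and so reduce the FRET signal from Eu-anti-IP1 and d2-IP1 after a 10 min room-temperature lysis.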
# HPGD block – qHTS Assay for Inhibitors of HPGD (15-Hydroxyprostaglandin Dehydrogenase). purified HPGD, NADH fluorescence kinetic, PGE2 substrate. Potency, µM, for the others: at the highest dose activity change, negative = inhibition, hits mostly inhibitors. 150,000 tested, 4.3% active. AID 894, 2007; note: potency is the fitted concentration of half-maximal effect
#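 20 nM HPGD preincubated 15 min at room temperature with compound in 50 mM Tris-HCl pH 8, 0.01% Tween 20. Started with 1 mM NAD+ and 30 uM prostaglandin E2; NADH fluorescence (360/450 nm) read 5 times over 30-s intervals, last minus first.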
# ALDH1A1 inh – qHTS Assay for Inhibitors of Aldehyde Dehydrogenase 1 (ALDH1A1). Aldehyde dehydrogenase 1A1 (Homo sapiens), P00352. Purified ALDH1A1, NADH fluorescence, propionaldehyde substrate. Potency, µM (series often up to 75.3 µM), without a hit: top-dose activity, negative = inhibition, hits mostly inhibitors. 220,000 tested, 7.3% active;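 note: potency is the fitted concentration of half-maximal effect; plate controls were no enzyme wells and a reference inhibitor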
# Target sequence (P00352 whole entry, looked up): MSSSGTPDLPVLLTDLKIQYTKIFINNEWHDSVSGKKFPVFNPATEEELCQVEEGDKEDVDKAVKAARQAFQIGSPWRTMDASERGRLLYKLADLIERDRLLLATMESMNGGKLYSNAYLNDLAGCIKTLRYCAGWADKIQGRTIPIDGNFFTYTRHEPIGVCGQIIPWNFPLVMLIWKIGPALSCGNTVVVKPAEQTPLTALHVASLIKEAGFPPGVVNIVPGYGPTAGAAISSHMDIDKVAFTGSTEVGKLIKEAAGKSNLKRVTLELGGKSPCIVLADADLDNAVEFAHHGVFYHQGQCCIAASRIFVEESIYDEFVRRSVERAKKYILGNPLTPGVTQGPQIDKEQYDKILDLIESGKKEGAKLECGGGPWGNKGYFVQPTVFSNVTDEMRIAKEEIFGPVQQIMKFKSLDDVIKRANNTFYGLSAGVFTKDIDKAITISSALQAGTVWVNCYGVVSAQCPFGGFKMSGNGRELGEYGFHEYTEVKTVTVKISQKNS
# * = called active by the depositor; ? = inconclusive; / = not tested or not shown; [ ] = another dose, or the depositor's remark. Unless noted, calls come from the whole dose curve; as a rule, active = well fitted inhibition curve with a large enough effect (not every such curve was filed as active); inconclusive = small, poorly fitted or top-dose-only effect, or another doubt; inactive = no such curve, though single readings can be large or run the other way. Unless noted, % is set by controls: 0 for no effect and ±100 for the full control effect.
SMILES,IMPase inh,HPGD block,ALDH1A1 inh
CN(C)c1ccc(CN(C(=O)COc2ccc(F)cc2)C2CCS(=O)(=O)C2)cc1 (stereo not given),-1,-4%,?
CC(NCc1ccc(N(C)C)cc1)C1CC2CCC1C2 (stereo not given),12,-11%,-5%
CC1CCCN(c2nc3c(c(=O)n(C)c(=O)n3C)n2CCSc2nc3ccccc3s2)C1 (stereo not given),6,-24%,14µM*
Cc1[nH][nH]c(=O)c1[C@@H](c1ccccc1[N+](=O)[O-])C(C#N)C#N,/,/,25µM*
CC(C)Cn1cnc2c1c(=O)n(CC(=O)Nc1ccc3c(c1)OCO3)c(=O)n2Cc1ccccc1,9,-7%,?
CCOC(=O)CCN1C(=O)[C@H]2[C@H]3[C@H](O)[C@H](O)C/C(=N/OCc4ccccc4)[C@@H]3CC[C@@H]2C1=O,/,/,-9%[13.5 µM]
CC(=O)Nc1ccccc1,/,-7%,8%
O=C(NCc1ccco1)C1(S(=O)(=O)c2ccc(Cl)cc2)CC1,-4,-14%,18µM*
CSC(=Nc1ccccc1)C1=C(O)COC1=O,?,-2%,25µM*
CCOC(=O)NCc1ccc2c(c1)cc(C)n2C,5,-13%,-6%
Cn1cc(-c2nc3cnc(Oc4ccccc4)nc3n(C3CC3)c2=O)c2ccccc21,/,/,-1%
O=C(NNC(=S)Nc1ccc(OC(F)F)cc1)c1cc2c(s1)CCCC2,9,-19%,8.9µM*
COc1ccc(-c2noc(-c3ccccc3-c3ccccc3)n2)cc1,2,-5%,-4%
NCCCCNS(=O)(=O)c1ccc2c(Cl)cccc2c1,-5,-10%,-10%
Cc1ccc(N(CC(O)COCc2ccco2)S(=O)(=O)c2ccc(C)cc2)cc1 (stereo not given),-2,-20%,3.2µM*
COCc1cc(C)nc2sc(C(=O)Nc3cc(C)ccc3F)c(N)c12,-9,/,/
CCOC(=O)C1C(=O)CC(C)(O)C(C(=O)OCC)C1c1ccccc1OC (stereo not given),-2,-4%,11%
C=CCN1C(=O)C(O)(CC(=O)c2ccc(N)cc2)c2ccccc21 (stereo not given),11,-13%,5.6µM*
Cc1cc2cc(CN(CCCO)S(=O)(=O)c3cccc4nsnc34)c(=O)[nH]c2cc1C,6,-12%,-1%
CC(=O)c1ccc(Oc2nc3c(c(=O)n(C)c(=O)n3C)n2C)cc1,/,/,8%
NC(=O)CC[C@@H]1NC(=O)[C@H](CO)NC(=O)c2cc([N+](=O)[O-])cc(I)c2NCCCC[C@@H](C(N)=O)NC(=O)[C@H](Cc2ccc(O)cc2)NC1=O,/,-1%,-1%
CCOC(=O)C1(N(CC)CC)Sc2cc(C)ccc2NC1=O (stereo not given),-18,-22%,?
CC(C)(C)c1cc(CN(CCO)CCO)cc(C(C)(C)C)c1O,7,25µM*,2.5µM*
COc1ccc(CNC(=O)c2cnc(C)cn2)cc1,-2,25µM*,?
C=CCC1C=CCC(CC=C)N1C(=O)c1ccccc1[N+](=O)[O-] (stereo not given),/,-11%,-16%
SMILES,IMPase inh,HPGD block,ALDH1A1 inh
Cc1ccc(NC(=S)NNC(=S)NCc2ccccc2)cc1,1,-27%,0.63µM*
O=S(=O)(NCCOc1ccc(F)cc1)c1ccc2c(c1)OCCO2,?,-2%,?
COc1ccc(C)cc1NC(=O)COC(=O)C1CC1,4,-2%,2%
CC(CC(=O)NCC1CCCO1)c1ccccc1 (stereo not given),-3,16µM*,15%
CC(C)C[C@@H](CC(=O)N[C@@H](CCC(=O)O)CC(=O)O)NC(=O)[C@@H]1CCCC[C@H]1NC(=O)C[C@H](CCCN)NC(=O)C[C@H](Cc1c[nH]c2ccccc12)NC(=O)[C@@H]1CNCC[C@H]1N,/,-8%,?
Cc1cccc(C)c1OCc1n[nH]c(=S)o1,3,-3%,8.9µM*
Cc1cc(NC(=O)CCSc2ccccc2)no1,/,/,1%
Cc1ccc(C(C)C)c(OCC(=O)Nc2ccc(Cl)cn2)c1,2,-7%,8%
CCCCn1c(SCC(=O)NCc2ccco2)nnc1-c1ccco1,0,-24%,20µM*
O=C1OCCC1Sc1ncnc2sc3c(c12)CCC3 (stereo not given),-14,-19%,-7%
CCSc1nc2c(c(=O)[nH]c(=O)n2C)n1CC(O)COc1ccc(Cl)cc1 (stereo not given),7,/,/
O=S(=O)(Nc1ccc2c(c1)OCO2)c1cccs1,1,-30%,5%
CCCCOc1ccccc1C1NC(=O)NC(C)=C1C(=O)OCCOC (stereo not given),/,-1%,?
CCOC(=O)C(=O)NC(C)CCc1ccccc1 (stereo not given),/,-4%,1%
Cc1ccc2c(CN3CCN(CCO)CC3)cc(=O)oc2c1C,-2,-11%,-13%
O=C(CSc1ncnc2[nH]ncc12)Nc1cccc(Oc2ccccc2)c1,/,/,20µM*
O=C(Oc1ccc2ccccc2c1)c1ccccc1,3,-15%,-2%
COC(=O)[C@@H]1C[C@H]2CC[C@H](O)C[C@H]2N1Cc1ccc(N2CCOCC2)cc1,/,-7%,-9%
CCOC(=O)c1nn(-c2ccc(Cl)cc2)c2nc(Nc3ccccc3)cc(=O)n12,-5,-2%,2%
Cn1c(SCCOc2ccc(Cl)cc2)nnc1-c1ccncc1,2,-8%,-7%
O=C(Nc1cccnc1)c1noc2c1CCCC2,2,-14%,22µM*
CC(C)c1ccc(Nc2c(-c3ccc(N4CCOCC4)cc3)nc3ncccn23)cc1,1,/,/
C[C@H](CCC(=O)NCCS(=O)(=O)O)C1CC[C@H]2C3CC[C@@H]4C[C@H](O)CC[C@]4(C)C3C[C@H](O)[C@]12C (stereo not given in full),/,/,3%
O=C(CSc1nnc(-c2ccncc2)n1-c1ccc(F)cc1)NC(=O)NCc1ccco1,0,-17%,25µM*
CCc1ccccc1NC(=O)CCc1nc(-c2cccs2)no1,/,/,-6%
SMILES,IMPase inh,HPGD block,ALDH1A1 inh
Cn1nc(C(C)(C)C)cc1C(=O)Nc1nc2c(s1)C(=O)CC(C)(C)C2,?,-11%,14µM*
O=C(c1sc2cccc(F)c2c1Cl)N1CCN(c2ncccn2)CC1,/,-12%,28µM*
OCl,/,-14%,4%
Cc1cc(NC(=O)c2ccc(N(C)S(=O)(=O)c3ccccc3)cc2)no1,3,0%,10%
O=C(NC(=S)Nc1ccc(S(=O)(=O)N2CCCC2)cc1)C1CCC1,/,3%,?
Cc1sc2nc(CN3CCOCC3)[nH]c(=S)c2c1C,/,/,-16%
Cc1ccc(NC2=NCC(=O)N2CCc2ccccc2)cc1C,16,-12%,4%
COc1cccc(C(=O)Cn2c(Br)nc3c2c(=O)n(C)c(=O)n3C)c1,14,-12%,0%
S=C(NCc1cccs1)Nc1cccc(Cl)c1,-1,13µM*,5%
Cc1ccc(NC(=O)c2cccc(NC(=O)/C=C/c3ccco3)c2)cc1C,-3,-14%,?
CCNc1nc(NCC)nc(Oc2ccc(OCc3ccccc3)nn2)n1,/,/,7%
